Assay outcomes as filed in PubChem BioAssay.
The full list was thinned out, with hits kept by preference.
Pf Dd2 growth: blocks in vitro growth of P. falciparum Dd2. P. falciparum Dd2 growth, SYBR Green, 72 h. Potency, µM (doses to about 28.9 µM), most hits filed as inhibitors. hit rate 4.3% among 120,000. AID 1347417; active = well fitted inhibition curve with a large enough effect; note: nearly all actives have a fitted effect of over 65% in size
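Infected erythrocytes (Dd2, 0.3% parasitemia, 2.5% hematocrit final) are added to compound in RPMI-1640/Albumax II medium, grown 72 h at 37C in low oxygen, then lysed with saponin/Triton-X containing SYBR Green and read by fluorescence.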
Hits are given with their value; n = inactive; [ ] = remark or other dose.

SMILES | Pf Dd2 growth
CCn1cc(S(=O)(=O)N2CCCCCCN(C)C(=O)CC2)cn1 | n
Cc1ccc(NC(=O)c2oc3ccc(S(=O)(=O)N4CCCCCC4)cc3c2C)cc1Cl | n
COc1ccc(CN(C)CC2CCN(CCc3ccc(F)cc3)CC2)cc1Cn1cccn1 | 10µM
CC(C)CCNC(=O)C(=O)Nc1c2c(nn1-c1ccccc1)CS(=O)(=O)C2 | n
CCN(CC)C(=O)Cn1cc(SCC(=O)Nc2cccc(F)c2)c2ccccc21 | n
CN1C(=O)[C@H]2CN(Cc3ccc4[nH]ccc4c3)C[C@H]2C1=O | n
O=C(Cc1ccccc1)Nc1ccc([C@@H](O)[C@H]2COCC(=O)N2Cc2ccccc2F)cc1 | n
COc1cc(NC(=O)CN(c2ccc(C)cc2)S(=O)(=O)c2cccc3nonc23)cc(OC)c1 | n
O=C(CC[C@H]1NC(=O)c2ccccc2NC1=O)NCCc1nc2ccccc2[nH]1 | n
CCOc1ccc(C(=O)NCC(c2ccc3c(c2)OCO3)N2CCN(c3ccc(F)cc3)CC2)cc1 (stereo not drawn) | 11.2µM
CCn1cc(C(=O)OCC(=O)Nc2cccc(C(C)=O)c2)c(=O)c2ccc(C)nc21 | n
COc1ccccc1C(=O)N1CC[C@@H]2CN(S(C)(=O)=O)[C@@H]2C1 | n
O=C(NC1CCN(c2cc(-c3ccc(F)cc3)[nH]n2)C1)c1ccc2[nH]ccc2c1 (stereo not drawn) | 5µM
O=C(NCCc1ccccc1Cl)c1ccc2c(c1)nc1n2CCCCC1 | n
COc1ccc(Cl)cc1NC(=O)CCC1CCCN(Cc2ccc(C)s2)C1 (stereo not drawn) | 12.6µM
N#Cc1cccc(C(=O)N2CCC3(CC2)NC(=O)N(Cc2cccc(Cl)c2)C3=O)c1 | n
Cc1nc(C)c(C(=O)N2CCCC(N(C)C)CC2)s1 (stereo not drawn) | n
CCN(CC)C(=O)C(C)[C@@H]1CC[C@@]2(C)CC[C@H](NC(=O)C3CC3)[C@@H](C)[C@@H]2[C@H]1O (stereo partly drawn) | n
CCOc1ccccc1NC(=O)N1CCC(=O)N(CC)C2(CCOCC2)C1 | n
COc1ccc2[nH]c3c(c2c1)CCNC31CCN(C(C)C)CC1 | n
CC(=O)Nc1cccc(NC(=O)C2(c3cccs3)CCOCC2)c1 | n
O=C(CSc1nc2c([nH]c3ccccc32)c(=O)n1-c1ccc(F)cc1)Nc1ccc2c(c1)OCO2 | 11µM
CCOc1ccc(CCNC(=O)c2cn(-c3cccc(OC)c3)c(=O)c3ccccc23)cc1 | n
Cc1cccc(NC(=O)CSc2ncc3c(n2)-c2cc(Cl)ccc2N(C)S3(=O)=O)c1C | n
Cc1cc(C)c(NS(=O)(=O)c2ccc3c(c2)CC(C)N3C(=O)C2CCC2)c(C)c1 (stereo not drawn) | n
SMILES | Pf Dd2 growth
O=C(c1ccc(F)cc1)N1CCC[C@H]1c1nc(-c2ccc(F)cc2)no1 | n
CCc1ccc(S(=O)(=O)N2CCC(Oc3ncccc3C(=O)N3CCOCC3)C2)cc1 (stereo not drawn) | n
COc1ccc(CNC(=O)Cn2c(=O)c3cccn3c3ccccc32)cc1 | n
COc1ccc(C(=O)N2CCC(C(NC(=O)c3cccc(OC)c3)C(=O)N3CCCC3)CC2)cc1 (stereo not drawn) | n
CC(C)n1c(C2CCN(C(=O)COc3ccc(F)cc3)CC2)nn(C)c1=O | n
COCCOC1CCOC2(CCN(C(=O)NCc3ccc(OC)cc3)CC2)C1 (stereo not drawn) | n
CCn1cc(C(=O)OCC(=O)Nc2cc(Cl)ccc2C)c(=O)c2ccc(C)nc21 | n
COc1ccc(OC)c(NC(=O)c2c(NCc3ccc(OC)c(OC)c3)sc3c2CCC3)c1 | 7.94µM
O=C(NC[C@H]1O[C@H](Cc2cc(-c3ccccc3)on2)CC[C@@H]1O)c1cnccn1 | n
O=C(Nc1ccc(N2CCOCC2)c(C(=O)O)c1)c1ccc(Br)cc1 | n
O=C([C@@H]1Cc2nc[nH]c2CN1Cc1ccc(Cl)cc1)N1CCOCC1 | n
CCN1CCN(C(c2ccccc2F)c2c(O)cc(C)n(CCOC)c2=O)CC1 (stereo not drawn) | n
CN(c1ccccc1)c1cc(=O)c2ccnc(N3CCN(c4ccccn4)CC3)c2o1 | 13µM
O=C(NC1CCCCC1)c1c[nH]c2ccc(S(=O)(=O)Nc3ccccc3F)cc2c1=O | n
COc1nccnc1NC1CCN(C(=O)COc2ccccc2C)CC1 | n[5.79 µM]
COc1ccc(-n2nc3c(N4CCCC(C(=O)NCCc5ccccc5C)C4)nnc(C)c3c2C)cc1 (stereo not drawn) | 8.9µM
Cc1cccc(NC(=O)c2c(NC(=O)C(F)(F)F)sc3c2CCCCC3)c1 | 4.5µM
CC(=O)N1CCc2cc(Br)cc(S(=O)(=O)N3CCC(C(=O)Nc4ccc(C(C)C)cc4)CC3)c21 | 10µM
Cc1noc(C)c1S(=O)(=O)N1CCC2(CC1)CC1C(=O)NCCN1C2 (stereo not drawn) | n
COCC1CN(C)CC12CCN(C(=O)c1ccc(OC)c(F)c1)CC2 (stereo not drawn) | n
COc1ccc2c(CNCc3ccc(Cl)cc3)c(C(=O)O)n(Cc3ccccc3C)c2c1 | 11µM
O=C(NCc1ccco1)N1CC(n2cc(COc3ccccc3)nn2)C1 | n
CCOC(=O)C1=C(C)N=C2SC=C(CC(=O)N3CCOCC3)N2C1c1ccccc1OC (stereo not drawn) | n
COC[C@]1(O)CCN(C(=O)CN2CCCC2)CC1(C)C | n
Cc1nc2c3cccnc3nn2c(C)c1CCC(=O)NCc1ccccc1Cl | n
SMILES | Pf Dd2 growth
Cn1nc(-c2ccccc2F)c2cc(C(=O)NCc3ccc(Cl)cc3)sc21 | n
Cc1cnc(C(=O)NC2C[C@H]3CC[C@@H](C2)N3C(=O)c2ccc(F)cc2)cn1 (stereo partly drawn) | n
CN(C)C(C(=O)N1CCC(C(=O)N2CCCC2)CC1)c1cccc(F)c1 (stereo not drawn) | n
COCCOC1CCOC2(CCN(C(=O)Cc3c[nH]c4ccccc34)CC2)C1 (stereo not drawn) | 11µM
COc1ccc([C@H]2C[C@@H](O)[C@@H](O)[C@@H]2NCc2cnc3ccccc3c2)cc1 | n
O=C1Cc2c(-c3ccccc3OCc3ccccc3)n[nH]c2CN1Cc1ccccc1 | 10µM
O=C(Cc1ccc(N(Cc2ccc(F)cc2)C(=O)c2ccco2)cc1)N1CCOCC1 | n
Cc1cccc(C(=O)N2CCC(c3noc(CO)n3)C2)c1 (stereo not drawn) | n
COc1ccccc1C(=O)N1CCC(n2cc(-c3nc(C(C)C)no3)nn2)CC1 | n
Cc1ccc(NC(=O)NCC2CCOCC2)cc1C | n
Clc1ccccc1C1(c2ccnc(-c3ccccc3)n2)CCNCC1 | 10µM
Cc1noc(C)c1C(=O)NCC(=O)N1CCCCCNC(=O)CC1c1ccccc1 (stereo not drawn) | n
CCOc1cc(=O)n2c(c1C(=O)NCc1cccnc1)CCCCC2 | n
Cc1ccc(NC(=O)CSc2nc3nccnc3c(=O)n2CCc2c[nH]c3ccccc23)cc1C | n
COC(=O)c1ccc2nc(C[C@@H]3C[C@@H](C(C)C)[C@H](CNC(=O)CCCC(=O)O)C=C3C)[nH]c2c1 | n
O=C(Nc1cccc(C(F)(F)F)c1)N[C@H]1[C@H](O)[C@@H](Sc2ccccc2)[C@@H]2OC[C@H]1O2 | n
CC(=O)N1CCCc2ccc(NS(=O)(=O)c3ccc(C)c(C)c3)cc21 | n
COCCN1C(=O)c2ccccc2C(C(=O)Nc2nc3ccccc3s2)C12CCCCC2 (stereo not drawn) | 2.5µM
COc1ccccc1CC(=O)Nc1ccc2ncnc(N3CCCCC3)c2c1 | n
CN(C)CCNC(=O)c1ccc(-c2nn(C)c(=O)c3ccccc23)cc1 | n
CN1CCC(Oc2ncccc2C(=O)O)CC1 | n
CS(=O)(=O)Nc1ccc(C2(C(=O)NCc3cccs3)CCCCC2)cc1 | n
O=C([C@@H]1C[C@H](F)CN1C(=O)CCCc1ccccc1)N1CCCCC1 | n
CN(CC1(C)CCOCC1)C(=O)c1ccc(F)c(Cl)c1 | n
Cc1cccc(N2CCN(c3nc4ccccc4c4nnc(C)n34)CC2)c1C | 0.89µM
COc1ccccc1NC(=O)NCCCN1CCN(c2ccc(F)cc2)CC1 | n
Cc1ccc(C(=O)N2[C@@H]3CC[C@H]2CC(NC(=O)c2ccncc2)C3)cn1 (stereo partly drawn) | n
